High-throughput results: PubChem, National Center for Advancing Translational Sciences (NCATS)
Tau ThT inhib = tau fibrillization inhibition (ThT binding); AID 1460; Potency, µM (top dose mostly 57.4 µM), for inactives: at the top dose activity, negative = inhibition, hits mostly inhibitors; recombinant tau K18 P301L, heparin-induced fibrillization, ThT fluorescence; hit rate 2.1% among 270,000; further: potency means the concentration at half of the fitted maximal effect; nearly all actives have a fitted effect of over 55% in size
Target sequence (P10636 561-689 P618L limits assumed): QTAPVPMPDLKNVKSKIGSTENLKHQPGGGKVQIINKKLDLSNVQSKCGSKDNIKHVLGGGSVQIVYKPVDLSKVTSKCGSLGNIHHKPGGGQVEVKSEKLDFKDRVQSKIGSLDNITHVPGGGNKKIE
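ThT emission at 510 nm, taken 1 hr after adding 30 uM dye, quantifies aggregates formed when 20 uM heparin acts on human tau K18 P301L for 6 hr at 37 C.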
USP1 inh = inhibitors of human USP1/UAF1 deubiquitinase; O94782; AID 743255; Potency, µM (titrated, usually from 57.1 µM), for the others: top-dose activity change, negative = inhibition, hits mostly inhibitors; hit rate 0.23% among 390,000; recombinant USP1/UAF1, Ub-Rhodamine cleavage fluorescence; further: potency means the concentration at half of the fitted maximal effect; nearly all actives have a fitted effect of over 60% in size
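High-throughput fluorogenic screen: 1nM USP1/UAF1 complex, Ub-Rho substrate 150nM final, 50mM HEPES pH 7.8 with 0.5mM EDTA, 0.1 mg/ml BSA, 1mM TCEP and 0.01% Tween-20.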
Tau fibril FP = tau fibrillization inhibition (FP); P10636; K18 P301L tau heparin fibrillization, Alexa594 FP, 6 h; Potency, µM (highest dose often 57.7 µM), without a hit: at the highest dose activity, negative = inhibition, actives largely listed as inhibitors; hit rate 0.39% among 280,000; further: potency means the concentration at half of the fitted maximal effect; nearly all actives have a fitted effect of over 55% in size
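FP of Alexa 594-tau after heparin (20 uM) induction. Substrate: human K18 P301L, 15 uM unlabeled, 0.24 uM labeled. Buffer 100 mM sodium acetate pH 7. 6 hr, 37 C.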
Coupling enz = counter-screen for Giardia aldolase inhibitors: coupling enzyme system; coupling enzyme system counterscreen, AmpLite Red fluorescence; activity change, negative = inhibition, % at 58.2 µM, hits read low; hit rate 0.67% among 290,000; in the data active means activity change below about -30%
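Fluorescence at 525 nm excitation and 598 nm emission measured inhibition of the coupled detection system without aldolase. Compounds (at 57.5 uM final) were preincubated 10 min at room temperature with coupling enzyme reagent before a 20 min substrate/AmpLite Red step.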
Tau fluor cs = counter-screen for tau fibril formation inhibitors | tau K18 P301L (four-repeat tau fragment) Alexa594 fluorescence, heparin fibrillization | Potency, µM (series often up to 57.7 µM), inactives show at the top dose activity change, negative = decrease | hit rate 0.93% among 280,000; further: potency means the concentration at half of the fitted maximal effect; nearly all actives have a fitted effect of over 55% in size
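Human K18 P301L tau (15 uM unlabeled plus 0.24 uM Alexa 594-labeled, final) in 100 mM sodium acetate pH 7 was mixed with compound and 20 uM heparin and incubated 6 hr at 37 C.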
* hit, by the source's call; ? = inconclusive; · = no result given; [ ] = dose if it differs, or a comment. Shown are actives, neighbours in structure and some others; about 2.3% of the full set was active somewhere. Unless noted, the call rests on the fitted dose curve; in most records, active means well fitted curve in the direction sought with a large enough effect; inconclusive means small, poorly fitted or top-dose-only effect, or another doubt; inactive means no such curve, though single readings can be large; an effect the other way counts as inactive or inconclusive. On the % scale 0 is the no-effect control and ±100 the full control effect.

SMILES | Tau ThT inhib | USP1 inh | Tau fibril FP | Coupling enz | Tau fluor cs
Cc1cc(C)cc(NC(=O)C2CCN(S(=O)(=O)c3ccc4c(c3)oc(=O)n4C)CC2)c1 | 9% | -11% | -3% | · | -19%
Cc1ccc(Cl)cc1N1CCN(C(=O)C2CCN(S(=O)(=O)c3cn(C)cn3)CC2)CC1 | 3% | ? | 5% | · | -2%
Cc1ccc2nc(C)/c(=N\O)c(C)nc2c1 | ? | -8% | -1% | · | -13%
CCOc1ccc(CN2CCC(n3nccc3NC(=O)c3ccccc3OC)CC2)cc1 | · | -14% | · | 0 | ·
O=S(=O)(Nc1ccc(F)c(Cl)c1)c1ccc(Br)s1 | -8% | -18% | -10% | · | ?
CCOc1ccc(C2C(C(=O)c3ccco3)=C(O)C(=O)N2CCCn2ccnc2)cc1OC (configuration not stated) | · | -14% | · | · | ·
COc1cc(Cl)c(C)cc1NC(=O)c1sc2nc3n(c(=O)c2c1C)CCCCC3 | -1% | -16% | -2% | · | -5%
Fc1cccc(Nc2ncnc3c2cnn3-c2ccccc2)c1 | ? | -17% | 25µM* | -10 | ?
CSc1nsc(/C=C/Nc2ccc(F)cc2F)c1C#N | 14µM* | ? | -11% | -14 | ?
COc1ccc(-c2ccc(C(=S)N3CCN(C(C)=O)CC3)o2)cc1 | 28µM* | -4% | ? | -7 | -28%
CCOc1ccc2[nH]c3c(NCCc4ccc(OC)c(OC)c4)ncnc3c2c1 | · | -13% | ? | -4 | 22µM*[quencher]
C=CCn1c(SC(C)C(=O)c2c(N)n(C)c(=O)n(C)c2=O)nnc1-c1ccoc1C (configuration not stated) | · | -18% | · | · | ·
CC1CCCN(C(=S)Nc2ccc(Nc3ccccc3)cc2)C1 (configuration not stated) | ? | -12% | ? | 6 | 13µM*[quencher]
CCN1CCc2nc3sc(C(=O)c4ccc(F)cc4)c(N)c3cc2C1 | ? | ? | 2% | · | -24%
Cc1cc(C)n2nc(SCC(=O)N/N=C/c3cccc(Br)c3)nc2n1 | 3% | ? | ? | -32* | 10%
Cc1cc(C)cc(NS(=O)(=O)c2ccc3[nH]cc(C(=O)NCCc4ccccc4)c(=O)c3c2)c1 | 2% | -2% | ? | · | ?
O=[N+]([O-])c1cc(Cl)cc(/C=N/n2cnnc2)c1O | ? | -10% | 4% | 2 | 6%
O=C(O)c1cc(NN=C2c3ccccc3-c3ccccc32)ccc1Cl | · | -22% | · | 7 | ·
CCNc1ncc2nc(-c3cccs3)c(=O)n(Cc3ccc(F)cc3)c2n1 | · | · | · | 1 | ·
Cc1ccc(S(=O)(=O)Nn2c(O)c(C=C3N=c4ccccc4=N3)sc2=S)cc1 | 11µM* | -14% | -3% | 9 | ?
COc1cc(/C=N/Nc2ccc3ccccc3c2)ccc1OC(=O)c1ccco1 | 13µM* | -8% | -8% | -1 | 13µM*[quencher]
Cc1ccc(NS(=O)(=O)c2ccc(Cl)c(C(=O)Nc3ccccc3-c3nc4ccccc4[nH]3)c2)cc1C | ? | -4% | 14µM* | -3 | ?
CCn1cc(S(=O)(=O)c2ccc(C)cc2C)c(=O)c2cc(F)c(N3CCCC3)cc21 | -7% | -12% | -4% | · | -8%
O=C(Cc1c(F)cccc1Cl)Nc1cccc(S(=O)(=O)NC2=NCCCCC2)c1 | · | -7% | · | · | ·
O=C1C2=C(Nc3ccccc3SC2c2c(F)cccc2Cl)c2ccccc21 (configuration not stated) | ? | -20% | ? | · | ?
SMILES | Tau ThT inhib | USP1 inh | Tau fibril FP | Coupling enz | Tau fluor cs
Cc1ccc(C)c(N2CCN(C(=O)CCS(=O)(=O)c3cc4c(cc3Cl)NC(=O)CO4)CC2)c1 | -2% | -13% | -2% | · | -1%
O=c1cc(-c2c(F)c(F)c(F)c(F)c2F)oc2ccccc12 | -21% | -3% | -5% | 3 | -14%
O=C(CNCCC1=CCCCC1)Nc1ccccc1N1CCCCC1 | -10% | -13% | -4% | -42* | -9%
O=C(Nc1cc(-c2nc3ccccc3o2)ccc1Cl)c1ccc(N2CCCCC2)c([N+](=O)[O-])c1 | ? | -20% | -17% | · | -19%
Cc1c(C)c(C)c(S(=O)(=O)NCCC(=O)N2CCN(Cc3ccc(C#N)cc3)CC2)c(C)c1C | · | -6% | · | · | ·
Oc1cccc(/C=N/Nc2cccc3cccnc23)c1 | 14µM* | ? | ? | 0 | 16µM*[quencher]
O=C1N=c2ccccc2=C1c1sc(NS(=O)(=O)Cc2ccccc2)nc1O | 7.9µM* | -15% | 6% | 10 | -20%
CNC(=O)c1c[nH]c2ccc(S(=O)(=O)Nc3ccccc3F)cc2c1=O | · | -26% | · | -1 | ·
CC(C)Cn1cc(NC(=O)NCc2ccccc2)c2ccccc2c1=O | -3% | ? | -4% | · | -9%
O=C(Nc1ccc(Cl)cc1Cl)NC1CCN(S(=O)(=O)c2ccc(F)cc2)CC1 | · | -19% | 25µM* | 0 | ?
Cc1ccc(/C=C\c2nccc3c2[nH]c2ccccc23)cc1 | ? | -6% | -15% | -4 | 11µM*[quencher]
CC(NC(=O)c1sc2cc([N+](=O)[O-])ccc2c1Cl)C(C)(C)C (configuration not stated) | 22µM* | -15% | ? | -3 | -26%
CC1=C(c2ccc(F)cc2)S(=O)(=O)N=C1N1CCC(C(=O)NCCc2ccco2)CC1 | -17% | -21% | -9% | · | -9%
COc1cccc(/C=N/n2c(N)c(S(=O)(=O)c3cccs3)c3nc4ccccc4nc32)c1 | -13% | -3% | -4% | 1 | -20%
COc1ccc(NC(=O)C(=O)NCC2(c3ccccc3)CCCC2)c(OC)c1 | ? | -2% | -6% | · | ?
CSc1nnc(C)c(/C=C/Nc2ccc(F)cc2F)n1 | 25µM* | -15% | -3% | 3 | -11%
Cc1ccc(Cl)cc1NC(=O)c1cc(S(=O)(=O)N2CCCCCC2)cn1C | -3% | -20% | 2% | · | -10%
Cn1c(=O)cc2c3c(c(N4CCCCC4)ccc31)C(=O)c1ccccc1-2 | 11µM* | -7% | ? | -6 | 13µM*[quencher]
COC(=O)C1=C(C(=O)OC)[C@@H]2N(C)c3ccc(OC)cc3[C@@]23C[C@@H](C(=O)OC)N=C3N1 | -7%[11.5 µM] | -18% | -8%[11.6 µM] | 3 | -13%[11.6 µM]
CC1CCCCC1NC(=O)COCc1cc(-c2cccs2)on1 (configuration not stated) | · | -24% | · | 4 | ·
CS(=O)(=O)N(CC(=O)NCC1CCCO1)c1cccc(Cl)c1 (configuration not stated) | 5µM* | -4% | -3%[2.34 µM] | -2 | -53%
COc1ccccc1CN1CCCC2(CCN(C(=O)c3ccncc3)CC2)C1 | · | · | · | 0 | ·
CN1/C(=C\C(=S)NC(=O)c2ccccc2Cl)C(C)(C)c2ccccc21 | 11µM* | -7% | 5% | 0 | -4%
Cc1ccc(-c2c(C(=O)N/N=C/c3cccc(Cl)c3)nnn2-c2nonc2N)cc1 | · | -24% | · | -36* | ·
CN(C)c1ncnc2ccc(-c3cccc(C#N)c3)cc12 | · | · | · | 8 | ·
O=[N+]([O-])c1cc2oc3c(c2c(C=NCc2ccncc2)c1O)CCCC3 | 10µM* | -20% | ? | -32* | ?
O=C(Nc1nc(=S)ss1)c1ccc(Cl)cc1Cl | 32µM* | -8% | ? | 3 | -10%
CC(=O)N1CCN(c2ccc(NCc3ccc(F)cc3)cc2)CC1 | 25µM* | -24% | ? | -12 | ?
